This is an account of results in PubChem BioAssay (NCI).

SMILES strings stand for the structures. Compounds without any hit were thinned out: in the full panel of roughly 83,000, 20% have a hit.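 Cell lines were cultured in 96-well plates, exposed to a single compound concentration, and assessed for percent growth 48 hours later.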 Values without a mark were called inactive. Active and inactive are the calls of the source. How the source made its calls: active means growth percent below 10; inactive means the rest.

Test systems include NCI-H23 lung; NCI-H226 lung; NCI-H322M lung; HOP-62 NSCLC; NCI-H460 lung; HOP-92 NSCLC; NCI-H522 lung; A549/ATCC NSCLC; 786-0 renal; COLO 205 colon; DU-145 prostate; K-562 leukemia; MALME-3M melanoma; MDA-MB-231 breast; RXF 393 renal; SF-268 CNS; SF-295 CNS; SF-539 CNS; UACC-257 melanoma; M14 melanoma.
What all share (test): NCI-60 one-dose screen, 48 h (100 = growth as untreated, 0 = no growth, -100 = all killed)
Holding throughout (settings): 10 µM unless noted

With `Cc1cccc(NC(=O)N/C(N)=N/c2nc(C)c(C)s2)c1`, the growth is 61.9% in the assay with NCI-H23 lung; 71.3% in the assay on NCI-H226 lung; 82.7% in the assay on NCI-H322M lung; 55.3% in the assay on HOP-62 NSCLC; 20.2% with NCI-H460 lung; 67.5% in the assay on HOP-92 NSCLC. Further, the growth in the assay with NCI-H522 lung is 24.2%; with A549/ATCC NSCLC it was 42.6%; in the assay with 786-0 renal it was 83.1%; in the assay with COLO 205 colon, 36%; with DU-145 prostate it was 71.6%; in the assay on K-562 leukemia, 10.7%. Further, the growth was 58.5% in the assay with MALME-3M melanoma; 65.2% in the assay with MDA-MB-231 breast; 78.2% with RXF 393 renal; 75.1% in the assay on SF-268 CNS; 48.6% in the assay on SF-295 CNS; 56.7% in the assay on SF-539 CNS. Also, the growth with UACC-257 melanoma is 62.2%; in the assay on M14 melanoma, 28.1%.

Take `COc1cc(C2CC(c3cc(OC)c(OCCCOc4ccc(-n5c(/C=C/c6ccccc6)nc6ccccc6c5=O)cc4)c(OC)c3)=NO2)cc(OC)c1OC` (stereo not given): the growth was 112% in the assay with NCI-H23 lung; 110% in the assay on NCI-H226 lung; 123% with NCI-H322M lung; 122% in the assay on HOP-62 NSCLC; 113% in the assay with NCI-H460 lung; 42.5% in the assay on HOP-92 NSCLC. For the same compound, the growth in the assay on NCI-H522 lung is 91.1%; in the assay with A549/ATCC NSCLC it was 99.7%; in the assay with 786-0 renal, 108%; with COLO 205 colon, 115%; in the assay with DU-145 prostate, 120%; in the assay on K-562 leukemia, 78.7%. Moreover, the growth in the assay with MALME-3M melanoma was 143%; in the assay with MDA-MB-231 breast, 110%; in the assay on RXF 393 renal it was 116%; in the assay on SF-268 CNS, 107%; in the assay on SF-295 CNS, 81%; in the assay on SF-539 CNS it was 108%. Besides, the growth in the assay with UACC-257 melanoma was 106%; in the assay with M14 melanoma, 127%.

Turning to `COc1nc2c(c(=O)n1C)CN(c1ccccc1)C(=O)CN2C`, the growth was 56.9% [100 µM] in the assay with NCI-H23 lung; 52.3% [100 µM] in the assay on NCI-H226 lung; 62.1% [100 µM] in the assay with NCI-H322M lung; 63.6% [100 µM] with HOP-62 NSCLC; 59.4% [100 µM] in the assay on NCI-H460 lung; 56.9% [100 µM] in the assay with HOP-92 NSCLC. Further, the growth in the assay with NCI-H522 lung was 67% [100 µM]; in the assay on A549/ATCC NSCLC, 55.7% [100 µM]; in the assay on 786-0 renal, 55.2% [100 µM]; with COLO 205 colon, 68.8% [100 µM]; in the assay on DU-145 prostate it was 66.3% [100 µM]; with K-562 leukemia it was 55.2% [100 µM]. The growth is 74.3% [100 µM] with MALME-3M melanoma; 47.5% [100 µM] with MDA-MB-231 breast; 60.4% [100 µM] in the assay on RXF 393 renal; 63.4% [100 µM] with SF-268 CNS; 50.7% [100 µM] in the assay with SF-295 CNS; 60.8% [100 µM] in the assay with SF-539 CNS. Besides, the growth was 73.6% [100 µM] with UACC-257 melanoma and 68% [100 µM] with M14 melanoma.

As to `CCCCN(CCCC)CC(C)(C)C(O)c1ccc(OC)c2ccccc12` (stereo not given), the growth is -1.81% (active) in the assay with NCI-H23 lung; 51.7% in the assay with NCI-H226 lung; 44.9% in the assay on NCI-H322M lung; 73.7% in the assay on HOP-62 NSCLC; 39.1% in the assay on NCI-H460 lung; -9.57% (active) in the assay with HOP-92 NSCLC. Besides, the growth in the assay with NCI-H522 lung is 4.57% (active); in the assay with A549/ATCC NSCLC, 63.5%; in the assay on 786-0 renal, 58.4%; with COLO 205 colon it was 71%; in the assay with DU-145 prostate, 69.2%; in the assay on K-562 leukemia, 31.2%. The growth in the assay with MALME-3M melanoma is 47.3%; with MDA-MB-231 breast it was 70.8%; with RXF 393 renal, 65%; with SF-268 CNS it was 85.3%; with SF-295 CNS, -7.15% (active); with SF-539 CNS, 76.9%. Besides, the growth is 60.2% in the assay on UACC-257 melanoma and 37% with M14 melanoma.

Regarding `Clc1cc(Cl)cc(Nc2ccc3cc(OCCCN4CCOCC4)ccc3n2)c1`, the growth in the assay with NCI-H23 lung is 37.6%; in the assay on NCI-H226 lung, 68.5%; in the assay with NCI-H322M lung it was 59.4%; with HOP-62 NSCLC it was 22%; with NCI-H460 lung, 17.5%; in the assay on HOP-92 NSCLC, 27.5%. Besides, the growth with NCI-H522 lung was -21.1% (active); in the assay on A549/ATCC NSCLC, 35.6%; in the assay with 786-0 renal, -36.6% (active); with COLO 205 colon it was -51.3% (active); with DU-145 prostate it was 40.6%; with K-562 leukemia it was -27.3% (active). Also, the growth with MALME-3M melanoma is 66.5%; in the assay on MDA-MB-231 breast it was -5.22% (active); in the assay on RXF 393 renal, 5.08% (active); with SF-268 CNS, 46.9%; in the assay with SF-295 CNS, -59.7% (active); in the assay on SF-539 CNS, 9.86% (active). Moreover, the growth in the assay on UACC-257 melanoma is 49%; with M14 melanoma, 12.6%.

For `CCCCCS(=O)(=O)Nc1ccc(C(=O)O)cc1`, the growth is 102% with NCI-H23 lung; 98.9% in the assay with NCI-H226 lung; 97.3% with NCI-H322M lung; 98.2% in the assay with HOP-62 NSCLC; 104% in the assay with NCI-H460 lung; 105% in the assay with HOP-92 NSCLC. The growth is 75.4% in the assay with NCI-H522 lung; 87.4% in the assay with A549/ATCC NSCLC; 102% in the assay on 786-0 renal; 104% with COLO 205 colon; 103% with DU-145 prostate; 104% in the assay with K-562 leukemia. Besides, the growth in the assay with MALME-3M melanoma is 98.2%; with MDA-MB-231 breast, 106%; with RXF 393 renal it was 114%; in the assay on SF-268 CNS, 101%; with SF-295 CNS it was 110%; in the assay with SF-539 CNS it was 102%. Moreover, the figures for the growth with UACC-257 melanoma and in the assay with M14 melanoma were 95% and 101%, respectively.

As to `C(=N\Nc1ncc(-c2cc3cc4c(cc3o2)OCO4)s1)/c1ccco1`, the growth in the assay on NCI-H23 lung was 20.9%; in the assay with NCI-H226 lung, 58.4%; in the assay with NCI-H322M lung, 77.3%; in the assay with HOP-62 NSCLC, 62.1%; in the assay on NCI-H460 lung it was 13.3%; with HOP-92 NSCLC, 63.2%. Moreover, the growth was 8.73% (active) in the assay with NCI-H522 lung; -10.1% (active) in the assay with A549/ATCC NSCLC; 1.77% (active) in the assay on 786-0 renal; 6.46% (active) in the assay with COLO 205 colon; 12.4% with DU-145 prostate; 21.7% with K-562 leukemia. For the same compound, the growth is 25% with MALME-3M melanoma; 42.4% in the assay on MDA-MB-231 breast; 17.1% in the assay on RXF 393 renal; 39.2% with SF-268 CNS; 84.8% in the assay on SF-295 CNS; 7% (active) with SF-539 CNS. Moreover, the growth in the assay with UACC-257 melanoma was 80.1%; with M14 melanoma it was 52.5%.

Take `O=C(COc1ccc(/C=C2\Oc3ccccc3C2=O)cc1)Nc1nc2c(s1)CCCC2`: the growth with NCI-H23 lung is 45.1%; in the assay on NCI-H226 lung, 84.3%; with NCI-H322M lung, 115%; in the assay on HOP-62 NSCLC, 44.2%; in the assay on NCI-H460 lung it was 99.5%; in the assay on HOP-92 NSCLC, -90.1% (active). Moreover, the growth is -74.9% (active) in the assay on NCI-H522 lung; 73.2% with A549/ATCC NSCLC; 20% in the assay with 786-0 renal; 102% in the assay with COLO 205 colon; -79.7% (active) in the assay on DU-145 prostate; 20.9% in the assay on K-562 leukemia. In addition, the growth is 22.6% with MALME-3M melanoma; 22.2% in the assay on MDA-MB-231 breast; -5.41% (active) with RXF 393 renal; -9.96% (active) in the assay with SF-268 CNS; 101% in the assay on SF-295 CNS; -95.7% (active) with SF-539 CNS. Also, the values for the growth in the assay with UACC-257 melanoma and in the assay with M14 melanoma were 104% and 98.3%, respectively.
